Results published in PubChem BioAssay (Tox21).
Values joined by “and” are separate entries in the source; they are usually repeats but may differ in a detail not shown here. Identical values can stand only once. Records with an inconclusive call do not appear. Where a call stands in place of a potency, no number is given. The source holds several records for some structures; these can differ, active in one and inactive in another. Active and inactive are the calls of the source. The call rests on the fitted dose curve.

test: qHTS assay for small molecule agonists of the antioxidant response element (ARE) signaling pathway - cell viability counter screen (AID 743203); conditions: ARE-bla HepG2 viability, CellTiter-Glo luminescence, 16 h; series mostly up to 73.3 µM; further: nearly all actives have a fitted effect of over 55% in size
Description: National Center for Advancing Translational Sciences [NCATS]
NIH Chemical Genomics Center [NCGC]
U.S. Environmental Protection Agency [EPA]
National Institutes of Environmental Health Sciences [NIEHS]
National Toxicology Program [NTP]
U.S. Food and Drug Administration [FDA]
Oxidative stress has been implicated in the pathogenesis of a variety of diseases ranging from cancer to neurodegeneration. The antioxidant response element (ARE) signaling pathway plays an important role in the amelioration of oxidative stress. The CellSensor ARE-bla HepG2 cell line (Invitrogen) can be used for analyzing the Nrf2/antioxidant response signaling pathway. Nrf2 (NF-E2-related factor 2) and Nrf1 are transcription factors that bind to AREs and activate these genes. The CellSensor ARE-bla Hep G2 cell line contains a beta-lactamase reporter gene under control of the Antioxidant Response Element (ARE) stably integrated into HepG2 cells. The activation of the report gene under culture conditions can be detected by fluorescence intensity. This cell line has been used to screen the Tox21 10K compound library to identify agonists that induce oxidative stress. The cytotoxicity of the Tox21 compound library against the ARE-bla cell line was tested in parallel by measuring the cell viability using CellTiter-Glo assay (Promega, Madison, WI) in the same wells.
Tox21 Assay Protocol Summary:
ARE-bla HepG2 cells were dispensed at 2,000 cells/5 ul/well in 1536-well white wall/solid bottom plates using a Multidrop Combi (ThermoFisher Scientific, Waltham, MA) dispenser. After the assay plates were incubated at 37C/5% CO2 for 5 hrs, 23 nL of compounds dissolved in DMSO, positive controls or DMSO only was transferred to the assay plate by a pintool work station (Kalypsys, San Diego, CA). The plates were incubated at 37C/5% CO2 for 16 hrs, followed by addition of 4 ul/well of CellTiter-Glo reagent into the assay plates using a Flying Reagent Dispenser (Aurora Discovery, San Diego, CA). After 30 min incubation at room temperature, the luminescence intensity in the assay plates was measured using a ViewLux (PerkinElmer, Shelton, CT) plate reader.
Potency means the concentration at half of the fitted maximal effect.

| Compound | Potency |
| --- | --- |
| C=C(C)OC(C)=O | inactive |
| COc1ccccc1NC(=O)CC(C)=O | inactive |
| NC(=O)N/N=C/c1ccc([N+](=O)[O-])o1 | inactive and 54.5 µM (active) |
| N[C@@H](Cc1c[nH]c2ccc(O)cc12)C(=O)O | inactive |
| Nc1cccc(N)c1 | inactive |
| OCCCc1ccccc1 | inactive |
| CC1=NN(c2ccccc2)C(=O)C1 | inactive |
| C#C[C@]1(O)CC[C@H]2[C@@H]3CCC4=CC(=O)CC[C@@H]4[C@H]3CC[C@@]21CC | inactive |
| CC(=O)CCC(C)C | inactive |
| Cc1cnc(NC(=O)C2=C(O)c3ccccc3S(=O)(=O)N2C)s1 | inactive |
| Cc1cccc(C)c1O | inactive |
| Cn1cnc2c1c(=O)[nH]c(=O)n2C | inactive |
| CCc1cc(C(N)=S)ccn1 | inactive |
| CCn1cc(C(=O)O)c(=O)c2ccc(C)nc21 | inactive |
| C[C@]12C[C@H](O)[C@H]3[C@@H](CCC4=CC(=O)CC[C@@]43C)[C@@H]1CC[C@@H]2C(=O)CO | inactive |
| O=C(O)Cc1cccc2ccccc12 | inactive |
| O=c1cc[nH]c(=O)[nH]1 | inactive |
| Cc1c(N(C)CS(=O)(=O)O)c(=O)n(-c2ccccc2)n1C | inactive |
| COc1ccccc1O | inactive and 24.5 µM (active) |
| CC(=O)/C=C/C1=C(C)CCCC1(C)C | inactive |

| Compound | Potency |
| --- | --- |
| COc1cc2c(c(OC)c1OC)-c1ccc(OC)c(=O)cc1[C@@H](NC(C)=O)CC2 | inactive |
| NCCNc1cccc2ccccc12 | inactive |
| COCC(C)N (stereo not given) | inactive |
| COCCOCCOC | inactive |
| CC(O)COc1ccccc1 (stereo not given) | inactive |
| CC(C)(C)CC(C)(C)c1ccc(O)c(-n2nc3ccccc3n2)c1 | inactive |
| COc1ccc(C(=O)c2ccccc2)c(O)c1 | inactive |
| Cc1cccc2ccccc12 | inactive |
| NC(=O)c1ccc([N+](=O)[O-])cc1Cl | inactive |
| CCCCOC(=O)CCCCCCCCC(=O)OCCCC | inactive |
| CCN(CC)CCOC(=O)c1ccc(N)cc1 | inactive |
| COc1cc(O)c(C(=O)c2ccccc2)cc1S(=O)(=O)O | inactive |
| OC[C@@H](O)[C@@H](O)[C@H](O)[C@H](O)CO | inactive |
| COc1cc(C=O)ccc1O | inactive |
| CCCCOCCOCCOC(C)=O | inactive |
| CCCCCCCC(=O)OCC(O)CO (stereo not given) | inactive |
| CC1(C)O[C@@H]2[C@@H](CO[C@@]3(COS(N)(=O)=O)OC(C)(C)O[C@@H]23)O1 | inactive |
| O=C1CCCCCN1 | inactive |
| Oc1cccc(O)c1 | inactive |
| CCN1CCCC1=O | inactive |
